Source: PubChem BioAssay AID2417 (National Center for Advancing Translational Sciences (NCATS), 2010)
The campaign covered roughly 140,000 compounds. About 4,300 (3.1%) were called active. About 21% were inconclusive and are not listed. For the sample, actives were picked, then their nearest neighbours and some compounds at random. Values without a mark were called inactive.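 The calls were made as follows: active = readout at or below -70, meaning at least 70% loss of cells showing the perinucleolar compartment, a nuclear body marking cancer cells; inconclusive = readout between -30 and a set limit; inactive = the rest.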

Assay: High Content Assay for Compounds that inhibit the Assembly of the Perinucleolar Compartment;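 also: plate controls were DMSO wells for no effect and camptothecin positive control wells for full effect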
Details: PC3M PTB-GFP, PNC prevalence imaging, 16 h; at 10 µM; active compounds read low
Method in brief: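 PC3M cells stably expressing PTB-GFP, 750–1000 cells/well, treated 16 h at 37 °C with compound (23 nl of library stock), in duplicate. After paraformaldehyde fixation and Hoechst stain, imaged at 20x; PNC prevalence scored by image analysis.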

**Q.** Which activity change (PNC), negative = inhibition does the source give for `Oc1ccc(Br)cc1C=Nc1ccc2[nH]ncc2c1` here?
**A.** The activity change (PNC), negative = inhibition was 18.8%.

**Q.** For `CC(=O)Nc1ccc(N2CCOCC2)c(C(=O)Nc2cccc(C)c2)c1`, which activity change (PNC), negative = inhibition is on record?
**A.** Its activity change (PNC), negative = inhibition is -7.92%.

**Q.** Which activity change (PNC), negative = inhibition does the source give for `COc1ccc(C2=NOC(COC(=O)c3ccc4ccccc4n3)C2)cc1` (configuration not stated) here?
**A.** The activity change (PNC), negative = inhibition was -3.15%.

**Q.** With `C/C(=N\NC(=O)Cc1ccc(Cl)cc1)c1ccccn1` as the compound, how does the activity change (PNC), negative = inhibition read?
**A.** Its activity change (PNC), negative = inhibition is -18.2%.

**Q.** With `O=C(CCCN1C(=O)c2cccc3cccc(c23)C1=O)N1CCN(Cc2ccc3c(c2)OCO3)CC1` as the compound, how does the activity change (PNC), negative = inhibition read?
**A.** Its activity change (PNC), negative = inhibition is -24.4%.

**Q.** For `O=c1[nH]cnc2c1c(-c1ccccc1)cn2-c1ccc(F)cc1`, which activity change (PNC), negative = inhibition is on record?
**A.** Its activity change (PNC), negative = inhibition is -108% (active).

**Q.** With `Cc1ccc(C(=O)CNc2ccc(F)cc2)cc1` as the compound, how does the activity change (PNC), negative = inhibition read?
**A.** The activity change (PNC), negative = inhibition was 23.7%.

**Q.** For `O=C(NCc1cccnc1)c1cn(-c2ccccc2)nc1-c1cccs1`, which activity change (PNC), negative = inhibition is on record?
**A.** The activity change (PNC), negative = inhibition was -139% (active).

**Q.** For `Cc1ccccc1-c1nnn(CC(=O)c2ccc(S(=O)(=O)N3CCCC3)cc2)n1`, which activity change (PNC), negative = inhibition is on record?
**A.** The activity change (PNC), negative = inhibition was -100% (active).

**Q.** For `Cc1nn(Cc2ccccc2Cl)c(C)c1NC(=O)Cn1nc([N+](=O)[O-])c(Cl)c1C`, which activity change (PNC), negative = inhibition is on record?
**A.** Its activity change (PNC), negative = inhibition is 29.3%.

**Q.** Which activity change (PNC), negative = inhibition does the source give for `COc1cc(NC(=O)N2CCOCC2)cc(OC)c1` here?
**A.** The activity change (PNC), negative = inhibition was 29.1%.

**Q.** With `Cc1nnc(NC(=O)/C=C/c2ccco2)s1` as the compound, how does the activity change (PNC), negative = inhibition read?
**A.** Its activity change (PNC), negative = inhibition is -22.5%.

**Q.** For `Cc1ccc(-n2ccc(=O)c(C(=O)O)n2)cc1`, which activity change (PNC), negative = inhibition is on record?
**A.** The activity change (PNC), negative = inhibition was -18.4%.

**Q.** For `CCCCCOc1ccc(CSC2=NCCN2)cc1[N+](=O)[O-]`, which activity change (PNC), negative = inhibition is on record?
**A.** The activity change (PNC), negative = inhibition was -84.7% (active).

**Q.** With `O=C(COC(=O)c1c2c(nc3ccccc13)CCCC2)c1ccc(Br)s1` as the compound, how does the activity change (PNC), negative = inhibition read?
**A.** Its activity change (PNC), negative = inhibition is 17.9%.

**Q.** With `CC(NC(=O)CCC(=O)N1CCN(S(=O)(=O)c2ccc(Cl)cc2)CC1)c1ccccc1` (configuration not stated) as the compound, how does the activity change (PNC), negative = inhibition read?
**A.** Its activity change (PNC), negative = inhibition is -12.6%.

**Q.** With `COc1ccc(C(CC(=O)c2ccccc2)S(=O)(=O)c2ccccc2)cc1` (configuration not stated) as the compound, how does the activity change (PNC), negative = inhibition read?
**A.** The activity change (PNC), negative = inhibition was 10.3%.

**Q.** With `O=C1C2C3C=CC(C4CC34)C2C(=O)N1c1nccs1` (configuration not stated) as the compound, how does the activity change (PNC), negative = inhibition read?
**A.** Its activity change (PNC), negative = inhibition is 23.7%.

**Q.** For `CC(=O)NC(Cc1ccccc1)C(=O)NC1CCN(c2ncccc2[N+](=O)[O-])CC1` (configuration not stated), which activity change (PNC), negative = inhibition is on record?
**A.** Its activity change (PNC), negative = inhibition is 23.2%.

**Q.** With `CCCCOc1ccc(C(=O)N/C(=C/C=C/c2ccccc2)C(=O)N2CCOCC2)cc1` as the compound, how does the activity change (PNC), negative = inhibition read?
**A.** The activity change (PNC), negative = inhibition was -12.2%.

**Q.** With `COc1cc(C2C(C(=O)Nc3ccccc3OC)=C(C)Nc3ncnn32)ccc1O` (configuration not stated) as the compound, how does the activity change (PNC), negative = inhibition read?
**A.** Its activity change (PNC), negative = inhibition is 17.6%.

**Q.** With `Cc1ccc(C(=O)c2c(NC(=O)c3ccncc3)sc3c2CCCC3)cc1` as the compound, how does the activity change (PNC), negative = inhibition read?
**A.** Its activity change (PNC), negative = inhibition is -86.2% (active).

**Q.** With `COCCCn1c2nc3ccccc3nc2c2c(=O)n(Cc3ccc(Cl)cc3)c(C)nc21` as the compound, how does the activity change (PNC), negative = inhibition read?
**A.** Its activity change (PNC), negative = inhibition is 39.8%.

**Q.** With `Cc1cc(Cl)c(S(=O)(=O)NCC2CCCO2)cc1OCC(N)=O` (configuration not stated) as the compound, how does the activity change (PNC), negative = inhibition read?
**A.** The activity change (PNC), negative = inhibition was 9.99%.

**Q.** For `O=S(=O)(/N=C(/Nc1ccccn1)c1ccccc1)c1ccc(Cl)cc1`, which activity change (PNC), negative = inhibition is on record?
**A.** The activity change (PNC), negative = inhibition was -25.2%.

**Q.** With `CC(=O)c1ccc(Oc2cc(C)nc(-n3nc(C)cc3C)n2)cc1` as the compound, how does the activity change (PNC), negative = inhibition read?
**A.** The activity change (PNC), negative = inhibition was -86.2% (active).

**Q.** With `CC(C)(C)c1ccc(NC(=O)COC(=O)CCc2nc3ccccc3c(=O)[nH]2)cc1` as the compound, how does the activity change (PNC), negative = inhibition read?
**A.** The activity change (PNC), negative = inhibition was -24.2%.

**Q.** Which activity change (PNC), negative = inhibition does the source give for `O=C(CN1C(=O)/C(=C\c2ccc(C(F)(F)F)cc2)Sc2ccccc21)NCc1ccco1` here?
**A.** The activity change (PNC), negative = inhibition was 37.6%.

**Q.** For `Cc1ccc2nsnc2c1NC(=O)c1ccccc1[N+](=O)[O-]`, which activity change (PNC), negative = inhibition is on record?
**A.** The activity change (PNC), negative = inhibition was -1.05%.

**Q.** With `O=C(CSc1nnc(Nc2ccccc2)s1)Nc1cccnc1Cl` as the compound, how does the activity change (PNC), negative = inhibition read?
**A.** Its activity change (PNC), negative = inhibition is -10.3%.

**Q.** With `COc1ccc(OC)c(-c2c(=O)n(OCc3ccccc3Br)c3ccccc3[n+]2[O-])c1` as the compound, how does the activity change (PNC), negative = inhibition read?
**A.** The activity change (PNC), negative = inhibition was -113% (active).

**Q.** For `CC(NC(=O)C(=O)NN=C1CCC(C(C)(C)C)CC1)c1ccccc1` (configuration not stated), which activity change (PNC), negative = inhibition is on record?
**A.** Its activity change (PNC), negative = inhibition is -5.42%.

**Q.** With `O=C(Cc1ccc(S(=O)(=O)N2CCOCC2)s1)NCCC(c1ccccc1)c1ccccc1` as the compound, how does the activity change (PNC), negative = inhibition read?
**A.** Its activity change (PNC), negative = inhibition is 44.4%.

**Q.** With `CCOc1ccc(OCC)c(-c2c(=O)n(OCc3ccc(Cl)cc3)c3ccccc3[n+]2[O-])c1` as the compound, how does the activity change (PNC), negative = inhibition read?
**A.** Its activity change (PNC), negative = inhibition is 60.4%.

**Q.** With `CCC1(C(=O)c2ccccc2)C(c2cccc([N+](=O)[O-])c2)C1(C(=O)OC)C(=O)OC` (configuration not stated) as the compound, how does the activity change (PNC), negative = inhibition read?
**A.** Its activity change (PNC), negative = inhibition is -9.15%.

**Q.** With `O=C(NNC(=S)NCc1ccccc1)c1ccc(OC(F)F)cc1` as the compound, how does the activity change (PNC), negative = inhibition read?
**A.** The activity change (PNC), negative = inhibition was -4.88%.

**Q.** Which activity change (PNC), negative = inhibition does the source give for `COCCCN(C(=O)Cn1ncc2c(=O)oc3ccc(C)cc3c21)C(C)c1ccncc1` (configuration not stated) here?
**A.** The activity change (PNC), negative = inhibition was 3.72%.

**Q.** Which activity change (PNC), negative = inhibition does the source give for `C[N+]1(CC(O)COc2ccccc2)CCN(C(=O)c2ccc([N+](=O)[O-])cc2)CC1` (configuration not stated) here?
**A.** Its activity change (PNC), negative = inhibition is 13%.

**Q.** For `Cc1ccc(C(C[N+](=O)[O-])c2c(C)cc3ccccn23)cc1` (configuration not stated), which activity change (PNC), negative = inhibition is on record?
**A.** Its activity change (PNC), negative = inhibition is -2.04%.

**Q.** For `COc1ccc(C(=O)NC2(C(F)(F)F)NC(=O)N(CCCc3ccccc3)C2=O)c(OC)c1OC` (configuration not stated), which activity change (PNC), negative = inhibition is on record?
**A.** The activity change (PNC), negative = inhibition was -8.14%.

**Q.** For `Cc1cc(OCCN2CCCC2)cc(C(C)C)c1`, which activity change (PNC), negative = inhibition is on record?
**A.** The activity change (PNC), negative = inhibition was 0%.

**Q.** For `Cc1ccc(-c2cc(C(=O)N/N=C/C=C/c3ccccc3)n[nH]2)o1`, which activity change (PNC), negative = inhibition is on record?
**A.** Its activity change (PNC), negative = inhibition is -21.8%.

**Q.** For `CC(c1ccccn1)N(CCN(C)C)C(=S)Nc1ccccc1F` (configuration not stated), which activity change (PNC), negative = inhibition is on record?
**A.** Its activity change (PNC), negative = inhibition is -111% (active).

**Q.** With `COc1ccccc1C(=O)Nn1c(-c2cccs2)nc2ccccc2c1=O` as the compound, how does the activity change (PNC), negative = inhibition read?
**A.** Its activity change (PNC), negative = inhibition is -26.6%.

**Q.** With `O=C(Nc1ccccc1)c1ccc2nsnc2c1` as the compound, how does the activity change (PNC), negative = inhibition read?
**A.** Its activity change (PNC), negative = inhibition is -106% (active).

**Q.** With `Cc1cc2oc(C(=O)Nc3c(C)n(C)n(-c4ccccc4)c3=O)c(C)c2cc1Cl` as the compound, how does the activity change (PNC), negative = inhibition read?
**A.** The activity change (PNC), negative = inhibition was 2.22%.

**Q.** With `O=[N+]([O-])c1ccc(NCCCO)c(C(F)(F)F)c1` as the compound, how does the activity change (PNC), negative = inhibition read?
**A.** The activity change (PNC), negative = inhibition was 59.3%.
